Some of the results follow. No count for the full screen is at hand.
B1: HC998 (peptide)
chain: CALSTGCVVIAGNASASA
B2: HC1523 (peptide)
chain: CAAAGLQDCTAGNASASA
B3: HC2515 (peptide)
chain: CASTHCSAHLAGNASASA
B4: HC1384 (peptide)
chain: CASNSLLRHHAGNASASA
B5: FS-1934 (peptide)
chain: CARSYRIVRTAGNASASA
B6: HC752 (peptide)
chain: CAAVCTRGVAAGNASASA
B7: FS-1446 (peptide)
chain: CAASSREIRQAGNASASA
B8: FS-2463 (peptide)
chain: CARSYRDSGIAGNASASA
B9: FS-1276 (peptide)
chain: CASASRNRRHAGNASASA
B10: FS-266 (peptide)
chain: CALARRQRRHAGNASASA
B11: HC799 (peptide)
chain: CANIRTGVRTAGNASASA
B12: FS-117 (peptide)
chain: CAASSRWRRHAGNASASA
B13: FS-2917 (peptide)
chain: CAREMRALACAGNASASA
B14: HC1869 (peptide)
chain: CATTYCSGSWAGNASASA
B15: HC553 (peptide)
chain: CAGAVYTFYGAGNASASA
B16: HC2289 (peptide)
chain: CADYEVVTSTAGNASASA
B17: FS-1272 (peptide)
chain: CARSHRMRRHAGNASASA
B18: FS-2852 (peptide)
chain: CASSKRAEAPAGNASASA
B19: HC1653 (peptide)
chain: CASHARPRWIAGNASASA
B20: FS-1418 (peptide)
chain: CASSKRNRRHAGNASASA
B21: FS-1688 (peptide)
chain: CARCYRSCETAGNASASA
B22: HC662 (peptide)
chain: CASARRGREIAGNASASA
B23: HC306 (peptide)
chain: CAFTFSPRRHAGNASASA
B24: HC1291 (peptide)
chain: CAAEEDEREIAGNASASA
B25: FS-1792 (peptide)
chain: CARSHRSCRTAGNASASA
B26: FS-1791 (peptide)
chain: CARSHRDTATAGNASASA
B27: HC1562 (peptide)
chain: CAYLTRDPTTAGNASASA
B28: HC2288 (peptide)
chain: CADWEVVTSTAGNASASA

Biological target: furin, P09958
Sequence (P09958 whole entry): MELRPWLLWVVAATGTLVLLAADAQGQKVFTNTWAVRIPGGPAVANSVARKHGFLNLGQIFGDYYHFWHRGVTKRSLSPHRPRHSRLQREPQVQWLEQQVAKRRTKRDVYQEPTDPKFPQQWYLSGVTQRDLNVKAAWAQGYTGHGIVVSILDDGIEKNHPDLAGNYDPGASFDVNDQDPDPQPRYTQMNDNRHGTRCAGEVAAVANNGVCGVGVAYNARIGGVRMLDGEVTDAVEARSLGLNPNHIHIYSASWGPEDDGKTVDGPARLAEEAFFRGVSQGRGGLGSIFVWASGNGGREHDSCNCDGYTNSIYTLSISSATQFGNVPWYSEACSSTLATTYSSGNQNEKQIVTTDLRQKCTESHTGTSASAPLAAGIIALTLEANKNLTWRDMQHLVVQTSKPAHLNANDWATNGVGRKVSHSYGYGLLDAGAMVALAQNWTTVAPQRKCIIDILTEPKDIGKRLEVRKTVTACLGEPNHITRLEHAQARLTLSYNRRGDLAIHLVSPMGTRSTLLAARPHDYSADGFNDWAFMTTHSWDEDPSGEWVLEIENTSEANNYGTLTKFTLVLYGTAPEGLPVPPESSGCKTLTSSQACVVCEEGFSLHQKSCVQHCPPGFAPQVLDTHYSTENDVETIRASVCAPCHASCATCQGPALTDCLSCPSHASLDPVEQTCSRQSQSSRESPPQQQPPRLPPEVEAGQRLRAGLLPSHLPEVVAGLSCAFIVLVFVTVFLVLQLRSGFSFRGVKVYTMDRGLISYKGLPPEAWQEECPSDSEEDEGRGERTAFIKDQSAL
Test: furin cleavage Z-score vs untreated control; higher = more cleavage, active = 3.5 or more, inactive = 1 or less, 8 variable residues between constant flanks
Procedure: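 Multiplexed peptide-cDNA fusion cleavage assay. 8-mer variable peptides flanked by constant Cys-Ala (N-term) and Ala-Gly-Asn-Ala-Ser-Ala-Ser-Ala (C-term) and conjugated to a cDNA oligonucleotide were bead-immobilised via the N-terminus. They were treated with purified furin at a 1:10 enzyme:substrate ratio in 50 mM HEPES pH 7.5, 1 mM CaCl2, 100 mM NaCl for 7.5, 15 or 30 min. Released cDNA was counted by next-generation sequencing, and log counts versus no-furin controls were lowess-adjusted and converted to robust Z-scores.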

Sequence | furin cleavage Z-score (7.5 min) | furin cleavage Z-score (15 min) | furin cleavage Z-score (30 min)
B1 | -0.865 (inactive) | -1.26 (inactive) | 1.11
B2 | -0.616 (inactive) | -1.19 (inactive) | -0.342 (inactive)
B3 | 0.673 (inactive) | 1.32 | -0.709 (inactive)
B4 | 0.356 (inactive) | -0.0116 (inactive) | 0.517 (inactive)
B5 | 5.65 (active) | 7.17 (active) | 7.79 (active)
B6 | 0.499 (inactive) | 0.0628 (inactive) | 1.04
B7 | 0.448 (inactive) | 1.14 | 0.453 (inactive)
B8 | 0.464 (inactive) | 1.76 | -0.62 (inactive)
B9 | 12.5 (active) | 11.1 (active) | 8.5 (active)
B10 | 7.59 (active) | 7.8 (active) | 6.43 (active)
B11 | -0.448 (inactive) | -0.243 (inactive) | -0.393 (inactive)
B12 | 6.7 (active) | 5.67 (active) | 5.46 (active)
B13 | 0.375 (inactive) | -0.261 (inactive) | 0.24 (inactive)
B14 | -2.31 (inactive) | -0.739 (inactive) | -0.526 (inactive)
B15 | -0.781 (inactive) | -1.17 (inactive) | -0.823 (inactive)
B16 | 0.403 (inactive) | 0.654 (inactive) | 0.0996 (inactive)
B17 | 12.9 (active) | 13.7 (active) | 9.81 (active)
B18 | -1.06 (inactive) | -1.45 (inactive) | 0.412 (inactive)
B19 | 0.938 (inactive) | 1.44 | 0.423 (inactive)
B20 | 10.5 (active) | 12 (active) | 10.1 (active)
B21 | -1.32 (inactive) | 0.463 (inactive) | -0.398 (inactive)
B22 | 7.44 (active) | 8.55 (active) | 8.19 (active)
B23 | -1.3 (inactive) | -0.113 (inactive) | -0.24 (inactive)
B24 | -0.251 (inactive) | -1.7 (inactive) | -0.863 (inactive)
B25 | 0.788 (inactive) | 2.22 | 3.59 (active)
B26 | 0.447 (inactive) | 1.01 | -0.325 (inactive)
B27 | -1.51 (inactive) | -0.691 (inactive) | -1.7 (inactive)
B28 | -1.03 (inactive) | -0.418 (inactive) | -0.194 (inactive)
